Targets with a hit are over-represented here; the source holds about 8,800 in all. About 0.5% of all pairs of compound and target were hits.
How the values were obtained:
Test in all cases: log2 fold change, soluble protein after heating vs DMSO (PISA); higher = thermal stabilisation; K562 lysate, 10 uM; active = over 0.2 and 3.5 SD of the protein, either way, in both replicates (recomputed)
lapatinib = compound: CS(=O)(=O)CCNCc1ccc(-c2ccc3ncnc(Nc4ccc(OCc5cccc(F)c5)c(Cl)c4)c3c2)o1 [lapatinib]
Method in brief: (§1)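 Values give the log-two fold change in thermal stability against solvent controls, from duplicates. Crude K562 extract at 1 mg/mL protein, made by dounce homogenisation in PBS pH 7.4 with 1 mM MgCl2, was treated with 10 μM compound for 30 min. After 3 min heating across 48°C-58°C, aliquots were pooled, adjusted to 0.5% NP-40 at 4°C and centrifuged at 21,000xg for 90 min. The supernatant was measured by TMTpro 16plex LC-MS/MS with channel sums equalised.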

pictilisib = compound: CS(=O)(=O)N1CCN(Cc2cc3nc(-c4cccc5[nH]ncc45)nc(N4CCOCC4)c3s2)CC1 [pictilisib]
Method in brief: as §1

crizotinib = compound: C[C@@H](Oc1cc(-c2cnn(C3CCNCC3)c2)cnc1N)c1c(Cl)ccc(F)c1Cl [crizotinib]
Method in brief: as §1

[1] = compound: C[C@H](C1=CC=C(C=C1)C(=O)NC2=C3C=CNC3=NC=C2)N
Method in brief: as §1

duvelisib = compound: C[C@H](Nc1ncnc2nc[nH]c12)c1cc2cccc(Cl)c2c(=O)n1-c1ccccc1 [duvelisib]
Method in brief: as §1

gandotinib = compound: Cc1cc(Nc2cc(CN3CCOCC3)c3nc(C)c(Cc4ccc(Cl)cc4F)n3n2)n[nH]1 [gandotinib]
Method in brief: as §1

tozasertib = compound: Cc1cc(Nc2cc(N3CCN(C)CC3)nc(Sc3ccc(NC(=O)C4CC4)cc3)n2)n[nH]1 [tozasertib]
Method in brief: as §1

doramapimod = compound: Cc1ccc(-n2nc(C(C)(C)C)cc2NC(=O)Nc2ccc(OCCN3CCOCC3)c3ccccc23)cc1 [doramapimod]
Method in brief: as §1

bafetinib = compound: Cc1ccc(NC(=O)c2ccc(CN3CC[C@H](N(C)C)C3)c(C(F)(F)F)c2)cc1Nc1nccc(-c2cncnc2)n1 [bafetinib]
Method in brief: as §1

[2] = compound: Cc1cccc(CC(=O)N2CCc3c2ccc(-c2cn(C)c4ncnc(N)c24)c3F)n1
Method in brief: as §1

Measured: log2 fold change

IRF2BP1 (UniProt Q8IU81)
inactive: lapatinib -0.01 | pictilisib 0.008 | crizotinib -0.052 | [1] -0.004 | duvelisib -0.086 | gandotinib 0.004 | tozasertib 0 | doramapimod 0.105 | bafetinib -0.1 | [2] 0.043

GOLGA6B (UniProt A6NDN3)
inactive: lapatinib -0.105 | pictilisib -0.061 | crizotinib -0.193 | [1] -0.105 | duvelisib 0.121 | gandotinib 0.109 | tozasertib 0.027 | doramapimod -0.381 | bafetinib -0.04 | [2] 0

HSD17B12 (UniProt Q53GQ0)
inactive: pictilisib -0.034 | crizotinib -0.025 | [1] -0.158 | duvelisib -0.08 | tozasertib 0.011 | doramapimod 0.047 | bafetinib -0.019 | [2] 0.149
active: lapatinib 0.31 | gandotinib 0.41

HMGA1 (UniProt P17096)
UniProt P17096, sequence (P17096 whole entry, looked up): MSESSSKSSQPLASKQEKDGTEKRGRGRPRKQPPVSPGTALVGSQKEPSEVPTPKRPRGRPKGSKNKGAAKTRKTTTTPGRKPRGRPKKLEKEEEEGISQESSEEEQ
inactive: lapatinib -0.023 | pictilisib 0.03 | crizotinib 0.007 | [1] -0.27 | duvelisib 0.058 | gandotinib 0.069 | tozasertib -0.062 | doramapimod -0.02 | bafetinib 0.043 | [2] 0.036

IRF2BPL (UniProt Q9H1B7)
UniProt Q9H1B7, sequence (Q9H1B7 whole entry, looked up): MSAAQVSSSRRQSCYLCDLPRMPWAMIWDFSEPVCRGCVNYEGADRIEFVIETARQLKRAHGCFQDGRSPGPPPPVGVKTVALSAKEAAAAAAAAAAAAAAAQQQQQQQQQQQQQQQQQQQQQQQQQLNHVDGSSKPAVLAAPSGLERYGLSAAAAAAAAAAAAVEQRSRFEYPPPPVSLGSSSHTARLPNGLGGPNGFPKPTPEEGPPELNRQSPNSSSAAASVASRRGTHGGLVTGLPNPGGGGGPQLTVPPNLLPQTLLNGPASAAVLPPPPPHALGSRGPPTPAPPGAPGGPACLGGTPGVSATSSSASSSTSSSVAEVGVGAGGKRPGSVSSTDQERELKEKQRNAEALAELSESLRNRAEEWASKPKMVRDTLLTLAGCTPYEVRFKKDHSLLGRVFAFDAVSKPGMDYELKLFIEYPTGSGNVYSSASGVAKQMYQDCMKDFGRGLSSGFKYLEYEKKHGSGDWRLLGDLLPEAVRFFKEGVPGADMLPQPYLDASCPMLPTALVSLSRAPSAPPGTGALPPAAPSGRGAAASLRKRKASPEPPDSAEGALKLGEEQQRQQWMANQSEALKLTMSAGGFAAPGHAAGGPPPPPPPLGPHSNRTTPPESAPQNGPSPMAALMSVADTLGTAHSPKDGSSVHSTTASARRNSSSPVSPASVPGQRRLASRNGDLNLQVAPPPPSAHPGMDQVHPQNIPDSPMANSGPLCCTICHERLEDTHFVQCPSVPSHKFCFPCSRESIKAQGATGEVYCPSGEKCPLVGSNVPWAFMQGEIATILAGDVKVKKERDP
inactive: lapatinib 0.017 | pictilisib 0.024 | crizotinib -0.006 | [1] -0.216 | duvelisib 0.006 | gandotinib 0.07 | tozasertib -0.005 | doramapimod -0.004 | bafetinib -0.015 | [2] 0.075

HNRNPH2 (UniProt P55795)
inactive: lapatinib 0.025 | pictilisib -0.004 | crizotinib -0.097 | [1] -0.048 | duvelisib -0.024 | gandotinib 0.068 | tozasertib -0.032 | doramapimod 0.062 | bafetinib 0.018 | [2] 0.008

HAUS4 (UniProt Q9H6D7)
inactive: lapatinib 0.021 | pictilisib -0.02 | crizotinib -0.083 | [1] -0.063 | duvelisib -0.031 | gandotinib -0.009 | tozasertib 0.042 | doramapimod 0.043 | bafetinib 0.003 | [2] 0.099

H4C1 (UniProt P62805)
inactive: lapatinib -0.043 | pictilisib -0.069 | crizotinib 0.032 | [1] 0.003 | duvelisib -0.16 | gandotinib 0 | tozasertib -0.027 | doramapimod 0.006 | bafetinib 0.059 | [2] -0.044

HDGFL2 isoform 2 (UniProt Q7Z4V5)
inactive: lapatinib 0.02 | pictilisib 0.027 | crizotinib -0.028 | duvelisib 0.037 | tozasertib 0.018 | doramapimod -0.003 | bafetinib 0 | [2] 0.167
active: [1] -0.348 | gandotinib 0.248

HDAC2 (UniProt Q92769)
UniProt Q92769, sequence (Q92769 whole entry, looked up): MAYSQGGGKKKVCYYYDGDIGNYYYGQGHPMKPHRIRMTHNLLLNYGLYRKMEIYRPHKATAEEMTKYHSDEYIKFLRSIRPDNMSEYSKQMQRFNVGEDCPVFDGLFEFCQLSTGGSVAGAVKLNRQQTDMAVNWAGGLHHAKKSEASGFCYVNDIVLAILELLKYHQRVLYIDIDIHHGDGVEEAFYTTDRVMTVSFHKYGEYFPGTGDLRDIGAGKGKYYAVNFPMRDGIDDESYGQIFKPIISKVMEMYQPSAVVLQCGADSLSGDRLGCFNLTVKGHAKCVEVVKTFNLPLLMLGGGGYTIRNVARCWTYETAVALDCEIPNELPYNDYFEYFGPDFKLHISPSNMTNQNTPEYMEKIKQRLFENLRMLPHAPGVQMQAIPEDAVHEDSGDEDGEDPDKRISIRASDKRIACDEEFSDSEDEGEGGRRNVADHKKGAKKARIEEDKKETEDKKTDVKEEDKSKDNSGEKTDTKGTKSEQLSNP
inactive: lapatinib -0.006 | pictilisib 0.002 | crizotinib 0.057 | [1] -0.047 | duvelisib -0.028 | gandotinib 0.018 | tozasertib 0.014 | doramapimod -0.05 | bafetinib -0.021 | [2] 0.028

GSTZ1 (UniProt G3V4T6)
inactive: lapatinib 0 | pictilisib 0.04 | crizotinib -0.015 | [1] -0.067 | duvelisib 0.028 | gandotinib 0.061 | tozasertib 0.004 | doramapimod -0.035 | bafetinib -0.071 | [2] 0.146

KDM5B isoform 2 (UniProt Q9UGL1)
inactive: lapatinib -0.006 | pictilisib -0.041 | crizotinib -0.02 | [1] -0.003 | duvelisib 0 | gandotinib 0.257 | tozasertib 0.13 | doramapimod -0.033 | bafetinib -0.013 | [2] 0.29

IMPDH2 (UniProt H0Y4R1)
inactive: lapatinib 0.074 | pictilisib -0.133 | crizotinib 0.19 | [1] -0.056 | duvelisib 0.011 | gandotinib 0.16 | tozasertib -0.028 | doramapimod 0.028 | bafetinib 0.022 | [2] 0.065

GMIP (UniProt Q9P107)
inactive: lapatinib -0.046 | pictilisib -0.015 | crizotinib -0.006 | [1] 0.029 | duvelisib -0.005 | gandotinib -0.024 | tozasertib -0.014 | doramapimod -0.049 | bafetinib -0.068 | [2] 0.041

INTS5 (UniProt Q6P9B9)
inactive: lapatinib -0.688 | pictilisib 0.018 | crizotinib -0.082 | [1] 0.048 | duvelisib -0.022 | gandotinib -0.235 | tozasertib 0.009 | doramapimod -0.002 | bafetinib -0.092 | [2] 0.054

GRK6 isoform 2 (UniProt P43250)
inactive: lapatinib -0.122 | pictilisib -0.088 | crizotinib 0.084 | [1] -0.066 | duvelisib -0.04 | gandotinib 0.058 | tozasertib -0.063 | doramapimod 0.046 | bafetinib 0.065 | [2] 0.028

IARS2 (UniProt Q9NSE4)
inactive: lapatinib -0.023 | pictilisib -0.013 | crizotinib -0.01 | [1] 0.19 | duvelisib -0.007 | gandotinib -0.057 | tozasertib 0.02 | doramapimod 0.011 | bafetinib -0.002 | [2] -0.049

GRK2 (UniProt P25098)
UniProt P25098, sequence (P25098 whole entry, looked up): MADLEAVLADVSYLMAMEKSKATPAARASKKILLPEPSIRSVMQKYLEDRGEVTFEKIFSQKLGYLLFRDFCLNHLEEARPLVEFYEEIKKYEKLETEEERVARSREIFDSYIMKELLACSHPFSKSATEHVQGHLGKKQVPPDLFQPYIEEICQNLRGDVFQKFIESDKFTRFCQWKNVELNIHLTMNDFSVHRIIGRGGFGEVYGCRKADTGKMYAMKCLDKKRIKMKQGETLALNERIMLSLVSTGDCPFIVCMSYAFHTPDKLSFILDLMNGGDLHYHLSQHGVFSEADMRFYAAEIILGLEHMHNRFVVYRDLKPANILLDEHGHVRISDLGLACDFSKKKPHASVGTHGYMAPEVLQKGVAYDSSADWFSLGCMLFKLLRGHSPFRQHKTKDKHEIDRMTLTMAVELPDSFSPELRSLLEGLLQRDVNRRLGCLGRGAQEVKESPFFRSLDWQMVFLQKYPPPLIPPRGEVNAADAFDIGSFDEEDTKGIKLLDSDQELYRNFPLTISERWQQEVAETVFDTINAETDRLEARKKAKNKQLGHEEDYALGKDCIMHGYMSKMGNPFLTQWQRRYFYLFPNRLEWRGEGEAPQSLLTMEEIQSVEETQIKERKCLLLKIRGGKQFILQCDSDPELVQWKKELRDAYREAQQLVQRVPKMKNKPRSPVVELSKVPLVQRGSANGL
inactive: lapatinib -0.063 | pictilisib 0.015 | crizotinib -0.038 | [1] 0.024 | duvelisib 0.017 | gandotinib 0.077 | tozasertib -0.02 | doramapimod 0.033 | bafetinib -0.017 | [2] -0.035

KDM6A (UniProt O15550)
UniProt O15550, sequence (O15550 whole entry, looked up): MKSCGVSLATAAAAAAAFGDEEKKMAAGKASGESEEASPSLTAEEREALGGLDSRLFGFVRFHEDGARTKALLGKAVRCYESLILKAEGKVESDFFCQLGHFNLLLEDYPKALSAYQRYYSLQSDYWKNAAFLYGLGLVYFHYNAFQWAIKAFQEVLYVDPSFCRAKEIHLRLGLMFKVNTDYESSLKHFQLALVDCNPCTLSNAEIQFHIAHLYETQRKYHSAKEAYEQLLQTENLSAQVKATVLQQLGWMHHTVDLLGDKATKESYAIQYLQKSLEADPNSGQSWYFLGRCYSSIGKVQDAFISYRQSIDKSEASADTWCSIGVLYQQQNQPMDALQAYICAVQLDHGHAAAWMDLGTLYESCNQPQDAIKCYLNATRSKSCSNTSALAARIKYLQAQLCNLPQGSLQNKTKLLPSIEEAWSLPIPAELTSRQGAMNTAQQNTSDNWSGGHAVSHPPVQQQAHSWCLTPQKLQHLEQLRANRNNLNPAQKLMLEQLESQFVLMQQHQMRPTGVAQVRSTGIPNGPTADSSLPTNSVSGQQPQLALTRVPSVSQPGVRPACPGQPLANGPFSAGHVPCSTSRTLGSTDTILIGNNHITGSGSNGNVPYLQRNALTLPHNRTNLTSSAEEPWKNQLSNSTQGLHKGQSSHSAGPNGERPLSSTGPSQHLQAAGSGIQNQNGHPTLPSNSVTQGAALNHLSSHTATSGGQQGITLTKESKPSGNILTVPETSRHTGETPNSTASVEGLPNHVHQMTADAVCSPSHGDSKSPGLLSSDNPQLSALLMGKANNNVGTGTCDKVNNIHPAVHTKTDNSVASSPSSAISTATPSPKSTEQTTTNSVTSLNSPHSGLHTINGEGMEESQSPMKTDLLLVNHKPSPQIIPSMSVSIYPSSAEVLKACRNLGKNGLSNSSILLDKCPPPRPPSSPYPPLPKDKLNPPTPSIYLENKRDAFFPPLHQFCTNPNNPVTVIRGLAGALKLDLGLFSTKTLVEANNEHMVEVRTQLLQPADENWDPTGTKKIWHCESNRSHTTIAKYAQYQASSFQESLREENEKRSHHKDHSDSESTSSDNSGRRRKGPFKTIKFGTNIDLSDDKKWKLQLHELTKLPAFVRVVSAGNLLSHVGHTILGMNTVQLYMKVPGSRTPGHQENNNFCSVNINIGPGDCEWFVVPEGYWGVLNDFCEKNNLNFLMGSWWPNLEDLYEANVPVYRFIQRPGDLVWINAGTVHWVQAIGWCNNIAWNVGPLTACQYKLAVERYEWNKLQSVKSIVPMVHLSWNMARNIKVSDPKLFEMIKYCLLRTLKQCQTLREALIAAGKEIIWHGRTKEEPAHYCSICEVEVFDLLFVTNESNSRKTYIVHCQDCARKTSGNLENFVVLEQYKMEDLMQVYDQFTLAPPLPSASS
inactive: lapatinib 0.033 | pictilisib 0.046 | crizotinib 0.003 | [1] -0.028 | duvelisib 0.032 | gandotinib 0.009 | tozasertib 0.01 | doramapimod 0.022 | bafetinib 0.002 | [2] 0.013

HNRNPD isoform 3 (UniProt Q14103)
UniProt Q14103, sequence (Q14103 whole entry, looked up): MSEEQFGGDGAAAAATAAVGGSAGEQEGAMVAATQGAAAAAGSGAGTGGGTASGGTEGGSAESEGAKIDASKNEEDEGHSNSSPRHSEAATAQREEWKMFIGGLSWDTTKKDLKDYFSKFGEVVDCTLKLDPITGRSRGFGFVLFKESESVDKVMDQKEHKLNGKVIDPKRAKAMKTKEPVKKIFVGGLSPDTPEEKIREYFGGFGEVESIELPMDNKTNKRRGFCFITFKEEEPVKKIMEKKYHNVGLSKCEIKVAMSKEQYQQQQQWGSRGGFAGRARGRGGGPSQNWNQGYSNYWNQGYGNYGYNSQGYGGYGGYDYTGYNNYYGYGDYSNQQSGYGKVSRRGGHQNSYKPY
inactive: lapatinib -0.062 | pictilisib 0.126 | crizotinib -0.07 | [1] -0.08 | duvelisib 0.043 | gandotinib 0.094 | tozasertib -0.078 | doramapimod 0.045 | bafetinib 0.166 | [2] 0.033

HDAC6 (UniProt Q9UBN7)
inactive: lapatinib -0.019 | pictilisib -0.085 | crizotinib -0.039 | [1] 0.014 | duvelisib 0.065 | gandotinib -0.017 | tozasertib 0.002 | doramapimod 0.012 | bafetinib -0.069 | [2] -0.01

GTF2H1 (UniProt P32780)
inactive: lapatinib -0.03 | pictilisib -0.017 | crizotinib -0.028 | [1] 0.032 | duvelisib 0.023 | gandotinib 0.035 | tozasertib -0.019 | doramapimod -0.001 | bafetinib -0.03 | [2] -0.021

GNE isoform 2 (UniProt Q9Y223)
UniProt Q9Y223, sequence (Q9Y223 whole entry, looked up): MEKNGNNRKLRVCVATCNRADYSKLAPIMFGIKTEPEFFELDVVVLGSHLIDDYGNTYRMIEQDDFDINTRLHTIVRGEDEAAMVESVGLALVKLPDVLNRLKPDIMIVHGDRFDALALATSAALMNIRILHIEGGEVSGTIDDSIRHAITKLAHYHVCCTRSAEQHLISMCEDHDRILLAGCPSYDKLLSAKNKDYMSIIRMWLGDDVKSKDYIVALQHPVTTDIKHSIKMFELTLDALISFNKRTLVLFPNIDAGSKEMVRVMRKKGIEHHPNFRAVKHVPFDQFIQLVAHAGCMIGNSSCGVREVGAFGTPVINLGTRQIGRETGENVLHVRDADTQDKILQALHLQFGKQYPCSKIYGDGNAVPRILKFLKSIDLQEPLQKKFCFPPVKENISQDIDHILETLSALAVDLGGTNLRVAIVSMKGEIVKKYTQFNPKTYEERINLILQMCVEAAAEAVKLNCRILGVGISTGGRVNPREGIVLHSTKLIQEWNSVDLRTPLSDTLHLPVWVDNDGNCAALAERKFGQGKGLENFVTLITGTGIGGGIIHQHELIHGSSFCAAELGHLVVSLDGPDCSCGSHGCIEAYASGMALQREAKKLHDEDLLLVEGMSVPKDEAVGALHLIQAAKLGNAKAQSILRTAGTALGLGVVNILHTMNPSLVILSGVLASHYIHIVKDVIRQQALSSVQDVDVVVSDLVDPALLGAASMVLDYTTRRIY
inactive: lapatinib 0.012 | pictilisib -0.005 | crizotinib -0.053 | [1] -0.01 | duvelisib -0.011 | gandotinib -0.127 | tozasertib -0.008 | doramapimod 0.021 | bafetinib -0.031 | [2] 0.034

GOLPH3L (UniProt Q9H4A5)
inactive: lapatinib 0.019 | pictilisib -0.048 | crizotinib -0.106 | [1] -0.028 | duvelisib -0.027 | gandotinib -0.05 | tozasertib -0.071 | doramapimod -0.009 | bafetinib -0.146 | [2] 0.029

GNB4 (UniProt Q9HAV0)
inactive: lapatinib 0.031 | pictilisib -0.031 | crizotinib 0.106 | [1] -0.058 | duvelisib 0.015 | gandotinib 0.094 | tozasertib -0.028 | doramapimod 0.171 | bafetinib -0.033 | [2] 0.074

HADH isoform 2 (UniProt Q16836)
UniProt Q16836, sequence (Q16836 whole entry, looked up): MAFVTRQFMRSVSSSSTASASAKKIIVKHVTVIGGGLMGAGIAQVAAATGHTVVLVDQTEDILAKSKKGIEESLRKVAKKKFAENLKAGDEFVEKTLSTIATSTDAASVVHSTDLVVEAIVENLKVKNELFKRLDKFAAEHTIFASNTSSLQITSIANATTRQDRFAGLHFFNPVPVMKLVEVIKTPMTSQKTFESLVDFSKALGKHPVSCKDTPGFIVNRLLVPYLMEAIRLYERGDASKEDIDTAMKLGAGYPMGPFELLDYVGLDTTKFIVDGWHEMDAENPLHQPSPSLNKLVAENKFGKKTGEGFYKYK
inactive: lapatinib -0.011 | pictilisib 0.04 | crizotinib 0.031 | [1] 0.057 | duvelisib -0.044 | gandotinib -0.05 | tozasertib 0.053 | doramapimod -0.055 | bafetinib 0.045 | [2] -0.055

IFNGR1 (UniProt P15260)
inactive: lapatinib -0.076 | pictilisib 0.153 | crizotinib -0.008 | [1] -0.497 | duvelisib 0.196 | gandotinib 0.263 | tozasertib -0.001 | doramapimod -0.034 | bafetinib -0.144 | [2] 0.378

HMGCS1 (UniProt Q01581)
inactive: lapatinib 0.077 | pictilisib 0.018 | crizotinib 0.001 | [1] -0.031 | duvelisib 0.003 | gandotinib 0.006 | tozasertib -0.006 | doramapimod 0.036 | bafetinib 0.013 | [2] -0.004

HELQ (UniProt Q8TDG4)
inactive: lapatinib 0.002 | pictilisib -0.009 | crizotinib -0.011 | [1] -0.014 | duvelisib 0.025 | gandotinib 0.012 | tozasertib -0.01 | doramapimod 0.042 | bafetinib -0.109 | [2] -0.033

HSPBAP1 (UniProt Q96EW2)
inactive: lapatinib -0.074 | pictilisib -0.014 | crizotinib -0.111 | [1] -0.076 | duvelisib 0.022 | gandotinib 0.15 | tozasertib -0.025 | doramapimod 0.125 | bafetinib 0.052 | [2] -0.141
